Screening results: PubChem, Buhrlage Lab, Dana-Farber Cancer Institute and Novartis Institutes for BioMedical Research (Cambridge, Mass)
USP8 block: blocks human USP8 ubiquitin-rhodamine cleavage; 47,000 compounds, 4.2% hits; inhibition, % at 20 µM; purified USP8, Ub-rhodamine cleavage fluorescence, 30 min; P40818
USP30 block: human USP30 deubiquitinase inhibition; inhibition, % at 25 µM; Q70CQ3; AID 1645860; 47,000 compounds, 5.3% hits; purified USP30, Ub-rhodamine cleavage fluorescence
Target sequence (Q70CQ3 whole entry, looked up): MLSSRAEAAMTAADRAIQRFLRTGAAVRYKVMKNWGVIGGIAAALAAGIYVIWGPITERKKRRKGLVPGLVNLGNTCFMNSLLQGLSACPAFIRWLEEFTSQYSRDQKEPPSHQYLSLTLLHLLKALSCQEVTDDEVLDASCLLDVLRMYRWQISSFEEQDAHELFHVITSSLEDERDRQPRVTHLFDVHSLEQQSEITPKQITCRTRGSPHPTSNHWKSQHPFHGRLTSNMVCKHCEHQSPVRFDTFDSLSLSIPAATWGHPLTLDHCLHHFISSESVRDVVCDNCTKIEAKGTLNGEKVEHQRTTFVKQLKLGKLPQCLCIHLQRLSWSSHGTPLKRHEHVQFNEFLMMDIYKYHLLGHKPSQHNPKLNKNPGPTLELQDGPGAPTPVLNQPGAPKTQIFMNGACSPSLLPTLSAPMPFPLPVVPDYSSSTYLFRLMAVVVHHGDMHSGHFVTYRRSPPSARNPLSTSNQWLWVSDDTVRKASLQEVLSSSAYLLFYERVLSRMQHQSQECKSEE
USP28 inh: human USP28 deubiquitinase inhibition | Q96RU2 | purified USP28, Ub-rhodamine cleavage fluorescence, 30 min | inhibition, % at 25 µM | 47,000 compounds, 3% hits
USP17 inh: human USP17-like deubiquitinase inhibition. A8MUK1. inhibition, % at 50 µM. 47,000 compounds, 6.5% hits. purified USP17, Ub-rhodamine cleavage fluorescence, 3 h
OTUD3 inh: blocks human OTUD3 ubiquitin-rhodamine cleavage; Q5T2D3; purified OTUD3, Ub-rhodamine fluorescence, 2 h; inhibition, % at 25 µM; 47,000 compounds, 0.7% hits; AID 1645858
Hits are given with their value. Sampled rows, rich in hits. Any-hit rate of the full collection: about 13%. No stated cut-off is given here; in the data, active means inhibition above about 30%; inactive means the rest.

`O=C(Cn1ncc2c(N3CCCC3)ncnc21)Nc1ccc(F)cc1` gave USP8 block inactive, USP30 block inactive, USP28 inh inactive, USP17 inh inactive and OTUD3 inh inactive.
Screening COc1cccc2cc(C(=O)Nc3nc(-c4ccncc4)cs3)oc12 returned USP8 block 48.7, USP30 block 31.1, USP28 inh inactive, USP17 inh 31.3 and OTUD3 inh 32.3.
For Cc1nc(SC(C)C(=O)Nc2ccccc2)c2sc3nc4c(cc3c2n1)COC(C)(C)C4 (configuration not stated) the results were USP8 block inactive, USP30 block inactive, USP28 inh inactive, USP17 inh inactive and OTUD3 inh inactive.
For COc1ccc(-c2nc(SCC(=O)Nc3ccc(Cl)cc3F)n[nH]2)cc1 the results were USP8 block inactive, USP30 block 33, USP28 inh inactive, USP17 inh 59 and OTUD3 inh inactive.
For Cc1sc(NC(=O)C2(c3ccc(Cl)cc3)CCC2)nc1-c1ccc2c(c1)CCN2S(=O)(=O)c1ccccc1 the results were USP8 block inactive, USP30 block inactive, USP28 inh inactive, USP17 inh inactive and OTUD3 inh inactive.
O=C(CCn1c(=O)c2ccccc2n(Cc2cc(=O)n3ccccc3n2)c1=O)N1CCc2ccccc2C1 was read as USP8 block inactive, USP30 block inactive, USP28 inh inactive, USP17 inh inactive and OTUD3 inh inactive.
For COc1ccccc1NC(=O)c1cn2c(n1)CCCC2 the results were USP8 block inactive, USP30 block inactive, USP28 inh inactive, USP17 inh inactive and OTUD3 inh inactive.
Screening CCc1ccc(C(=O)N2CC(C(=O)NC)C3(CCOCC3)C2)cc1 (configuration not stated) returned USP8 block inactive, USP30 block inactive, USP28 inh inactive, USP17 inh inactive and OTUD3 inh inactive.
Cc1ccccc1NC(=O)Cn1cnc(NC(=O)c2ccccc2)n1 was read as USP8 block inactive, USP30 block inactive, USP28 inh inactive, USP17 inh inactive and OTUD3 inh inactive.
`Cc1ccc(NC(=O)Nc2cccn3ncnc23)cc1` gave USP8 block inactive, USP30 block inactive, USP28 inh inactive, USP17 inh inactive and OTUD3 inh inactive.
For Cc1ccc(-c2ncc(NC(=O)C3CCC3)cn2)cc1 the results were USP8 block 33.3, USP30 block inactive, USP28 inh inactive, USP17 inh inactive and OTUD3 inh inactive.
CCOc1ccccc1NC(=O)C(OC(=O)c1ccc(OCC(=O)Nc2ccc(OC)cc2)c(OC)c1)c1ccccc1 (configuration not stated) was read as USP8 block inactive, USP30 block inactive, USP28 inh inactive, USP17 inh inactive and OTUD3 inh inactive.
O=C(CCCc1nnc2c(=O)n(-c3cccc(F)c3)ccn12)NCc1ccc(F)cc1 was read as USP8 block 48, USP30 block inactive, USP28 inh inactive, USP17 inh inactive and OTUD3 inh inactive.
For CCCc1nc2cccnc2n1C1CCN(C(=O)c2cccc(OC)c2)C1 (configuration not stated) the results were USP8 block inactive, USP30 block inactive, USP28 inh inactive, USP17 inh inactive and OTUD3 inh inactive.
`Cc1ccc(S(=O)(=O)N(C)Cc2cc3cc(C)ccc3[nH]c2=O)cc1` gave USP8 block inactive, USP17 inh 57 and OTUD3 inh inactive.
For Cc1ccc(C)c(C(=O)Cn2c(=O)c3c(ncn3CCC(C)C)n(Cc3ccccc3)c2=O)c1 the results were USP8 block inactive, USP30 block inactive, USP28 inh inactive, USP17 inh inactive and OTUD3 inh inactive.
Screening O=C(CN(Cc1ccccc1)S(=O)(=O)c1ccc(Cl)cc1)Nc1ccc(N2CCOCC2)cc1 returned USP8 block 37.4, USP30 block inactive, USP28 inh inactive, USP17 inh inactive and OTUD3 inh inactive.
`Nc1c(-c2nc3ccccc3[nH]2)c2nc3ccccc3nc2n1Cc1ccccc1` gave USP8 block inactive, USP30 block inactive, USP28 inh inactive, USP17 inh inactive and OTUD3 inh inactive.
For CCc1noc(-c2ccc(=O)n(CC(=O)Nc3ccccc3)c2)n1 the results were USP8 block inactive, USP30 block 37.7, USP28 inh inactive, USP17 inh inactive and OTUD3 inh inactive.
Screening O=C(NCc1cccnc1)C1CCN(c2cc(N3CCOCC3)ncn2)CC1 returned USP8 block inactive, USP30 block 43, USP28 inh inactive, USP17 inh inactive and OTUD3 inh inactive.
O=C(NCCc1ccc(Cl)cc1)c1ccc(CNS(=O)(=O)c2ccccc2)cc1 was read as USP8 block inactive, USP30 block 83.8, USP28 inh 59.7, USP17 inh inactive and OTUD3 inh inactive.
For Cn1c(=O)c2c(-c3ccc(C(C)(C)C)cc3)n(CCc3ccccc3)cc2n(C)c1=O the results were USP8 block inactive, USP30 block inactive, USP28 inh inactive, USP17 inh inactive and OTUD3 inh inactive.
`Nc1ccc(NC(=O)c2cc3c(s2)CCC3)cc1[N+](=O)[O-]` gave USP8 block 57, USP30 block inactive, USP28 inh 31, USP17 inh 58 and OTUD3 inh inactive.
For Cc1cccc(NC(=O)Cn2c(C)nc3c(c2=O)CCN(Cc2ccccc2)C3)c1C the results were USP8 block inactive, USP30 block inactive, USP28 inh inactive, USP17 inh 30.0 and OTUD3 inh inactive.
COC(=O)C(C)Sc1ncnc2c1nnn2-c1ccc(OC)cc1 (configuration not stated) was read as USP8 block inactive, USP17 inh 37.4 and OTUD3 inh inactive.
`O=C(NC(=O)c1ccc([N+](=O)[O-])cc1)Nc1ncc2c(n1)CCCC2=O` gave USP8 block inactive, USP30 block inactive, USP28 inh inactive, USP17 inh inactive and OTUD3 inh inactive.
`CCCCCc1cc(O)c2c(ccc3c(O)c4c(cc32)C(C)(C)c2cc(O)cc(O)c2C4=O)c1` gave USP8 block inactive, USP30 block inactive, USP28 inh inactive, USP17 inh 31 and OTUD3 inh inactive.
`COc1ccccc1NC(C)C(=O)N1CC(=O)Nc2ccccc21` (configuration not stated) gave USP8 block inactive, USP30 block inactive, USP28 inh inactive, USP17 inh inactive and OTUD3 inh inactive.
Cc1cccc(C(=O)N2CCc3cc(-c4nc(NC(=O)C5(c6ccc(Cl)cc6)CCC5)sc4C)ccc32)c1 was read as USP8 block 33, USP30 block inactive, USP28 inh inactive, USP17 inh inactive and OTUD3 inh inactive.
Screening Cc1ccc(Nc2nc3c(S(=O)(=O)c4ccccc4)nnn3c3ccccc23)c(C)c1 returned USP8 block 69.9, USP30 block inactive, USP28 inh inactive, USP17 inh inactive and OTUD3 inh inactive.
Screening COc1ccc(C(=O)Nc2ccc(S(=O)(=O)N3CCCCC3)cc2)cc1 returned USP8 block inactive, USP30 block inactive, USP28 inh 66, USP17 inh inactive and OTUD3 inh inactive.
`CC(C)(C)c1ccc(Oc2coc3cc(OCC(=O)O)ccc3c2=O)cc1` gave USP8 block inactive, USP30 block inactive, USP28 inh inactive, USP17 inh inactive and OTUD3 inh inactive.
